From PubChem
KB-3-1 cytotox: qHTS assay for MDR1-selective chemotherapeutics: Primary screen using the parental adenocarcinoma cell KB-3-1; KB-3-1 viability, CellTiter-Glo ATP luminescence, 72 h; Potency, µM (highest dose often 46.1 µM), usual class: cytotoxic; 1.4% of 400,000 active; note: % is set by controls: 0 for no effect and ±100 for the full control effect; nearly all actives have a fitted effect of over 60% in size
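72 h, 37 °C compound treatment of KB-3-1 parental cells; CellTiter-Glo added, 10 min, luminescence read. Data corrected against DMSO-only plates and normalized before curve fitting.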
HT1080 IDH1KD tx: qHTS for induction of synthetic lethality in tumor cells producing 2HG: qHTS for the HT-1080-IDH1KD cell line. 2% of 360,000 active. AID 686971, 2013. HT-1080 IDH1 knockdown viability, ATP luminescence, 48 h. Potency, µM (top dose mostly 46.1 µM), for the others: at the highest dose activity, negative = toxicity, usual class: cytotoxic;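 note: 0% = DMSO wells and -100% = cell-free medium wells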
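IDH1KD HT-1080 cells, 750/well, RPMI + 5% FBS; compound pinned after 2 h settling; 48 h, 37 °C; CellTiter-Glo luminescence; % activity normalised to DMSO and no-cell wells; curves fitted, classed by r2 and efficacy.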
KB-V1 MDR tox: qHTS assay for MDR1-selective chemotherapeutics: Primary screen using the drug-selected MDR subline cells KB-V1; KB-V1 MDR cells viability, CellTiter-Glo, 72 h; Potency, µM (top dose mostly 46.1 µM), most hits filed as cytotoxic; 3.4% of 400,000 active; AID 1347076, 2019; note: % is set by controls: 0 for no effect and ±100 for the full control effect; nearly all actives have a fitted effect of over 60% in size
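Compound-treated KB-V1 multidrug-resistant cells, 72 h, 37 degrees C; viability by CellTiter-Glo. Fitted qHTS curves give the values.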
HT1080NT lethal: qHTS for induction of synthetic lethality in tumor cells producing 2HG: qHTS for the HT-1080-NT fibrosarcoma cell line | 1.6% of 360,000 active | HT-1080-NT fibrosarcoma viability, CellTiter-Glo ATP luminescence, 48 h | Potency, µM (titrated, usually from 46.1 µM), for the others: top-dose activity, negative = less viability, most hits filed as cytotoxic;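 note: NT is the 2HG producing partner of a matched IDH1 knockdown line; 0% = DMSO-treated cells and -100% = media-only wells without cells; nearly all actives have a fitted effect of over 55% in size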
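Compounds were tested in concentration-response format on HT-1080-NT cells for 48 hours at 37 degrees C. Cell viability came from CellTiter-Glo luminescence; curves were classified by r2, response magnitude and activity.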
SW480 rerep: A quantitative high throughput screen for small molecules that induce DNA re-replication in SW480 colon adenocarcinoma cells | Potency, µM (titrated, usually from 46.1 µM), inactives show at the highest dose re-replication activation, most hits filed as activators | SW480 DNA re-replication, Hoechst DNA content imaging, 48 h | 1.8% of 340,000 active; note: % of control where 0% means no effect; nearly all actives have a fitted effect of over 55% in size
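Readout is total intensity of Hoechst-stained nuclei, excited at 405 nm and collected at 500-530 nm. Compound treatment lasted 48 hr at 37 C in 5% CO2 before staining.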
MCF10A rerep: A quantitative high throughput screen for small molecules that induce DNA re-replication in MCF 10a normal breast cells | MCF 10A DNA re-replication, Hoechst nuclear intensity, 48 h | Potency, µM (series often up to 46.1 µM), without a hit: at the top dose activity, positive = re-replication, hits mostly activators | 2.9% of 350,000 active; note: % of control where 0% means no effect; nearly all actives have a fitted effect of over 50% in size
Numbers without * were called inactive; i = inactive; ? = inconclusive; . = no result given; [ ] = another dose, or the depositor's remark. Only some compounds are listed: those with a hit (about 7.9% of all), similar ones and a draw of the others. Calls come from the whole dose curve; as a rule, active = well fitted curve in the direction sought with a large enough effect; inconclusive = small, poorly fitted or top-dose-only effect, or another doubt; inactive = no such curve, though single readings can be large; an effect the other way counts as inactive or inconclusive. Potency is the fitted concentration of half-maximal effect.

SMILES	KB-3-1 cytotox	HT1080 IDH1KD tx	KB-V1 MDR tox	HT1080NT lethal	SW480 rerep	MCF10A rerep
CCOc1ccc(NC(=S)Nc2ccc(C)c([N+](=O)[O-])c2)cc1	i	11.4%	16.4µM*	?	-2.2%	1.3%
COc1ccc(CCN(C)C(=O)COc2ccc(C(=O)c3ccccc3)cc2)cc1OC	i	-6.3%	i	-7.7%	1.9%	1.2%
COc1ccc(-c2cc(C(F)(F)F)n3nc(C(=O)NCCCn4ccnc4)cc3n2)cc1	i	-0.5%	i	-2.4%	?	12.6µM*
Cc1onc(-c2ccccc2)c1C(=O)Nc1sc2c(c1C(N)=O)CCC2	i	-1.3%	?	-29.0%	6.9%	3.8%
O=C(NCc1ccccc1)c1cc2ccc(O)cc2oc1=O	i	-9.0%	i	-1.7%	7.31µM*	16.4µM*
CCN(CC)c1ccc(/C=C/C(=O)C2C(=O)C=C(C)OC2=O)cc1 (stereo unspecified)	i	-5.0%	?	-14.5%	?	18.4µM*
Cc1nc(N/N=C/c2ccccn2)sc1C	25.9µM*	14.6µM*	?	13µM*	20.6µM*	?
CC(C)C[C@H](NC(=O)c1nc[nH]c1C(=O)NCc1ccc(CNC(=O)OC(C)(C)C)cc1)C(=O)OC(C)(C)C	i	?	?	-10.7%	-16.7%[9.22 µM]	-3.8%
Cc1ccc(C(=O)Nc2nc(C(N)C(C)C)cs2)cc1 (stereo unspecified)	i	3.3%	i	-21.8%	.	.
CS(=O)(=O)N1CCN(c2ccccc2NC(=O)c2cccc3ccccc23)CC1	i	11.3%	i	8.3%	-4.6%	8.0%
ClC(Cl)(Cl)c1nc2ccccc2n2nncc12	?	7.31µM*	i	6.51µM*	13µM*	?
O=C(Nc1ccc(F)cc1F)c1cc2nc(-c3ccco3)cc(C(F)(F)Cl)n2n1	i	.	i	.	.	.
CCN1/C(=C\C=C(C(C)=O)C(C)=O)Sc2ccccc21	i	-11.3%	i	1.9%	-4.2%	27.7%
